Measured values: the supplement of paper PMC10849652
About 8,800 targets were measured; listed, in parts, are those with a hit and a random draw of the rest. About 0.5% of all pairs of compound and target were hits.

How the values were obtained:
Experiment in all cases: log2 fold change, soluble protein after heating vs DMSO (PISA); higher = thermal stabilisation; K562 lysate, 10 uM; active = over 0.2 and 3.5 SD of the protein, either way, in both replicates (recomputed)
erlotinib = compound: C#Cc1cccc(Nc2ncnc3cc(OCCOC)c(OCCOC)cc23)c1 [erlotinib]
Outline: (§1)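 K562 pellets were dounce-homogenised in PBS pH 7.4 containing 1 mM MgCl2, and the crude extract, at 1 mg/mL protein, was exposed to 10 μM compound for 30 min. Aliquots were heated for 3 min across 48°C-58°C, pooled, brought to 0.5% NP-40 at 4°C and spun at 21,000xg for 90 min, with the supernatant taken as soluble protein. TMTpro 16plex LC-MS/MS with equalised channel sums quantified that protein. Values are log-two fold changes in thermal stability relative to solvent controls, taken from duplicates.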

[1] = compound: C/C(=N\NC(=O)C1=CC(=CC=C1)S(=O)(=O)N2CCOCC2)/C3=C(C=CC(=C3)Cl)O
Outline: as §1

[2] = compound: C1=CC(=CC=C1C2=NC3=C(N2)C=C(C=C3)C(=O)N)OC4=CC=C(C=C4)Cl
Outline: as §1

[3] = compound: C1=CC2=C(C=CC(=C2)/C=C\3/C(=O)NC(=NCC4=CC=CS4)S3)N=C1
Outline: as §1

[4] = compound: C1=CC2=NC=CN=C2C=C1/C=C/3\C(=O)NC(=O)S3
Outline: as §1

[5] = compound: C1=CC=C(C=C1)C2=NC(=C(N2)C3=CC=NC=C3)C4=CC(=C(C=C4)Cl)O
Outline: as §1

[6] = compound: C1=CC=C2C(=C1)C3=NNC4=CC=CC(=C43)C2=O
Outline: as §1

[7] = compound: C1CCN(C1)C(=O)NC2=CC=CC(=C2)NC3=NC=C(C(=N3)NCCC4=CN=CN4)Br
Outline: as §1

[8] = compound: C1CN(CCC1(CC2=CC=C(C=C2)Cl)N)C3=NC=NC4=C3C=CN4
Outline: as §1

IRAK-1-4 Inhibitor I = compound: C1COCCN1CCN2C3=CC=CC=C3N=C2NC(=O)C4=CC(=CC=C4)[N+](=O)[O-] [IRAK-1-4 Inhibitor I]
Outline: as §1

ibrutinib = compound: C=CC(=O)N1CCC[C@@H](n2nc(-c3ccc(Oc4ccccc4)cc3)c3c(N)ncnc32)C1 [ibrutinib]
Outline: as §1

[9] = compound: CC(=O)c1cnc2ccc(-c3cc(Cl)c(O)c(Cl)c3)nc2c1N[C@H]1CC[C@H](CN(C)C)CC1
Outline: as §1

ralimetinib = compound: CC(C)(C)Cn1c(N)nc2ccc(-c3[nH]c(C(C)(C)C)nc3-c3ccc(F)cc3)nc21 [ralimetinib]
Outline: as §1

[10] = compound: CC(C)(O)CC(=O)NCCn1ccc2ncnc(Nc3ccc(Oc4cccc(C(F)(F)F)c4)c(Cl)c3)c21
Outline: as §1

[11] = compound: CC(C)C1=C2N=C(C=C(N2N=C1)NCC3=CC=CC=C3)NCCCCCCN
Outline: as §1

[12] = compound: CC1=C(C(CC(=O)N1)C2=CC=C(C=C2)C(F)(F)F)C(=O)NC3=C(C=C4C(=C3)C=NN4)F
Outline: as §1

[13] = compound: CC1=C(C2=C(C=C1)C(=O)C3=CC=CC=C3N2CCCN)C
Outline: as §1

[14] = compound: CC1=C(C=C(C=C1)NC(=O)C2=CC(=CC=C2)C(C)(C)C#N)NC3=CC4=C(C=C3)N=CN(C4=O)C
Outline: as §1

[15] = compound: CC1=C(C=C(C=C1)NC(=O)C2=CC(=CC=C2)N(C)C)NC(=O)C3=CC=C(C=C3)O
Outline: as §1

[16] = compound: CC1=CC=C(C=C1)SC2=C3C=C(SC3=CN=C2)C(=O)N
Outline: as §1

Measured: log2 fold change

GLB1 (UniProt P16278)
Chain of UniProt P16278 (P16278 whole entry, looked up): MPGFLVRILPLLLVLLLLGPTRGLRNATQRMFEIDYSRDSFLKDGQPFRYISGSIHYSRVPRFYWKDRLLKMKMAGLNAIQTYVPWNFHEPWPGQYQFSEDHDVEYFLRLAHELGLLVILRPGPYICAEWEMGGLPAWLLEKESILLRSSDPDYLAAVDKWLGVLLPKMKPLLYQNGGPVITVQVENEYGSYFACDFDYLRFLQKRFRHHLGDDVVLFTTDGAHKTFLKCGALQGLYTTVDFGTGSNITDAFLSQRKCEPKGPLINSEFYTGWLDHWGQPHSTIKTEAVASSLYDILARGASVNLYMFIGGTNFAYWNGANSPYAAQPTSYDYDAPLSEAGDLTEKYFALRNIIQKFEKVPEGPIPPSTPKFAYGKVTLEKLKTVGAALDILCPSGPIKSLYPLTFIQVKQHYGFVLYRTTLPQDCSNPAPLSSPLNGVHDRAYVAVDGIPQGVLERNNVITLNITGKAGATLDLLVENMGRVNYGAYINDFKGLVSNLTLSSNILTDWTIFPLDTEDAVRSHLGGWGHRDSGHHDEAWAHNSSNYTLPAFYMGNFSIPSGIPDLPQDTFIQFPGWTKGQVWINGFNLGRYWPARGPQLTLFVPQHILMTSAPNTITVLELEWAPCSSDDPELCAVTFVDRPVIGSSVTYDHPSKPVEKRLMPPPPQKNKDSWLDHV
inactive: erlotinib 0.004 | [1] -0.027 | [2] 0.004 | [3] 0.039 | [4] -0.011 | [5] 0.016 | [6] -0.086 | [7] -0.003 | [8] 0.031 | IRAK-1-4 Inhibitor I 0.016 | ibrutinib 0.002 | [9] -0.008 | ralimetinib -0.005 | [10] -0.03 | [11] 0.003 | [12] -0.009 | [13] -0.001 | [14] -0.011 | [15] 0.025 | [16] 0.015

HMGCL (UniProt P35914)
Chain of UniProt P35914 (P35914 whole entry, looked up): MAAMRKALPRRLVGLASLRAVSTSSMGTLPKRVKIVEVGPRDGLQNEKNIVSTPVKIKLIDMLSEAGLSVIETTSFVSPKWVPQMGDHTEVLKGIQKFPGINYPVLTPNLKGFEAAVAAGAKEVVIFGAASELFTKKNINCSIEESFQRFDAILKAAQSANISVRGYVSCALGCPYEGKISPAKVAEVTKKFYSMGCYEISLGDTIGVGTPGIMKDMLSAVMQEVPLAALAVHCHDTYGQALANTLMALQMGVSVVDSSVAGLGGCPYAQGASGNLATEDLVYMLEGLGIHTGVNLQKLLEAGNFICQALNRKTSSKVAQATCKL
inactive: erlotinib 0.002 | [1] -0.089 | [2] 0.032 | [3] -0.016 | [4] -0.047 | [5] -0.005 | [6] -0.035 | [7] 0.005 | [8] 0.008 | IRAK-1-4 Inhibitor I 0.024 | ibrutinib 0.037 | [9] 0.008 | ralimetinib 0.026 | [10] -0.016 | [11] -0.018 | [12] 0.001 | [13] -0.019 | [14] -0.009 | [15] 0.022 | [16] -0.014

HNRNPLL (UniProt Q8WVV9)
Chain of UniProt Q8WVV9 (Q8WVV9 whole entry, looked up): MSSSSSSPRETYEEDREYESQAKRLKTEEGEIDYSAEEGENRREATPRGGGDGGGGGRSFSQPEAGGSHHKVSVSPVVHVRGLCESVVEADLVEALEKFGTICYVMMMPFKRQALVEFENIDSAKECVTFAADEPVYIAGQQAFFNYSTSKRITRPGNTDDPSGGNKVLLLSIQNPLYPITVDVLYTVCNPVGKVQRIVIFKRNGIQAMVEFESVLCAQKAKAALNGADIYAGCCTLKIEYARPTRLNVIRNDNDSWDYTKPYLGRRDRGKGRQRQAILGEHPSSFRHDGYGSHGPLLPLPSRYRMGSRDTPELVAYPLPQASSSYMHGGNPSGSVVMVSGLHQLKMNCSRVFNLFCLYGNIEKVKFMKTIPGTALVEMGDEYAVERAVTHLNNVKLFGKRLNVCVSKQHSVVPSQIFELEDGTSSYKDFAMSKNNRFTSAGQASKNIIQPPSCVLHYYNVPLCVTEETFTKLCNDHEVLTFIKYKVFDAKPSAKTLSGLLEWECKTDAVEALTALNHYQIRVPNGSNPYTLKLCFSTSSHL
inactive: erlotinib 0.007 | [1] 0 | [2] 0.011 | [3] 0.009 | [4] -0.017 | [5] -0.019 | [6] -0.035 | [7] 0.006 | [8] -0.009 | IRAK-1-4 Inhibitor I -0.026 | ibrutinib -0.024 | [9] 0.016 | ralimetinib 0.005 | [10] 0.005 | [11] -0.004 | [12] -0.019 | [13] -0.012 | [14] 0.026 | [15] 0.024 | [16] 0.021

GTF2A1 (UniProt P52655)
Chain of UniProt P52655 (P52655 whole entry, looked up): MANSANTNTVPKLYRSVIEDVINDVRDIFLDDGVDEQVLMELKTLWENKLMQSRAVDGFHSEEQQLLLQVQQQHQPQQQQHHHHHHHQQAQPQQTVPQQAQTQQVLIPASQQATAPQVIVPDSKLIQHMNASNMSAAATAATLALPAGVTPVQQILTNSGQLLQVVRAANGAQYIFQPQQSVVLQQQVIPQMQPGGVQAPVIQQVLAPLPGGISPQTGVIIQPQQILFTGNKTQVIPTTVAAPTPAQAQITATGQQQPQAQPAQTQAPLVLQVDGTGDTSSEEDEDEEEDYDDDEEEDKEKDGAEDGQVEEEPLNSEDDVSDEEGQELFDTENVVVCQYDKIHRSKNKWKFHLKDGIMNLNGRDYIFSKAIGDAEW
inactive: erlotinib 0.031 | [1] -0.008 | [2] 0.015 | [3] 0.026 | [4] -0.01 | [5] -0.038 | [6] -0.061 | [7] -0.04 | [8] -0.01 | IRAK-1-4 Inhibitor I 0.033 | ibrutinib -0.009 | [9] -0.046 | ralimetinib 0.015 | [10] -0.016 | [11] -0.036 | [12] -0.069 | [13] -0.021 | [14] -0.013 | [15] 0.008 | [16] -0.014

KBTBD2 (UniProt Q8IY47)
Chain of UniProt Q8IY47 (Q8IY47 whole entry, looked up): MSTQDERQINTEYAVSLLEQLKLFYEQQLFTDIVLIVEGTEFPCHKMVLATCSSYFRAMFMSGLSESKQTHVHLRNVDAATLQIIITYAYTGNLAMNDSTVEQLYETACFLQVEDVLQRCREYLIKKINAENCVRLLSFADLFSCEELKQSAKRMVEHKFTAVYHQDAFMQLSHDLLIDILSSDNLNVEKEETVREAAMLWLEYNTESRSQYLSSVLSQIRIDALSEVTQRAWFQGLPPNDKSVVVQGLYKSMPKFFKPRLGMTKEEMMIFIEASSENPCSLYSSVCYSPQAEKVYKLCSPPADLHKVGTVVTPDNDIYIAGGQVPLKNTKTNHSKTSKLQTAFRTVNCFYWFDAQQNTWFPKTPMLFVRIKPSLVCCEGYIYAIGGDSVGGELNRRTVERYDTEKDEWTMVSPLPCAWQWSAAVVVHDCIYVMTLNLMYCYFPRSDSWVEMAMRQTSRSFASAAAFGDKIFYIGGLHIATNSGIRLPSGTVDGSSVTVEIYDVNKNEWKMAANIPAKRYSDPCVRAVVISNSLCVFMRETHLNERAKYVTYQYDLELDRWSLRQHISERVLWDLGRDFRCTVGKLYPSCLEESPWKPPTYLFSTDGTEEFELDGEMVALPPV
inactive: erlotinib -0.002 | [1] 0.019 | [2] 0.056 | [3] 0 | [4] 0.011 | [5] 0.016 | [6] -0.079 | [7] -0.023 | [8] 0.052 | IRAK-1-4 Inhibitor I 0.097 | ibrutinib -0.005 | [9] -0.039 | ralimetinib -0.113 | [10] -0.227 | [11] 0 | [12] 0.001 | [13] -0.036 | [14] 0.116 | [15] 0 | [16] -0.041

H4C1 (UniProt P62805)
inactive: erlotinib 0.065 | [1] 0.499 | [2] -0.023 | [3] -0.042 | [4] -0.024 | [5] 0.252 | [6] -0.008 | [7] 0.067 | [8] -0.052 | IRAK-1-4 Inhibitor I -0.067 | ibrutinib 0.055 | [9] -0.008 | ralimetinib -0.078 | [10] -0.037 | [11] -0.046 | [12] 0.075 | [13] -0.082 | [14] 0.011 | [15] -0.022 | [16] 0.008

HK1 isoform 2 (UniProt P19367)
Chain of UniProt P19367 (P19367 whole entry, looked up): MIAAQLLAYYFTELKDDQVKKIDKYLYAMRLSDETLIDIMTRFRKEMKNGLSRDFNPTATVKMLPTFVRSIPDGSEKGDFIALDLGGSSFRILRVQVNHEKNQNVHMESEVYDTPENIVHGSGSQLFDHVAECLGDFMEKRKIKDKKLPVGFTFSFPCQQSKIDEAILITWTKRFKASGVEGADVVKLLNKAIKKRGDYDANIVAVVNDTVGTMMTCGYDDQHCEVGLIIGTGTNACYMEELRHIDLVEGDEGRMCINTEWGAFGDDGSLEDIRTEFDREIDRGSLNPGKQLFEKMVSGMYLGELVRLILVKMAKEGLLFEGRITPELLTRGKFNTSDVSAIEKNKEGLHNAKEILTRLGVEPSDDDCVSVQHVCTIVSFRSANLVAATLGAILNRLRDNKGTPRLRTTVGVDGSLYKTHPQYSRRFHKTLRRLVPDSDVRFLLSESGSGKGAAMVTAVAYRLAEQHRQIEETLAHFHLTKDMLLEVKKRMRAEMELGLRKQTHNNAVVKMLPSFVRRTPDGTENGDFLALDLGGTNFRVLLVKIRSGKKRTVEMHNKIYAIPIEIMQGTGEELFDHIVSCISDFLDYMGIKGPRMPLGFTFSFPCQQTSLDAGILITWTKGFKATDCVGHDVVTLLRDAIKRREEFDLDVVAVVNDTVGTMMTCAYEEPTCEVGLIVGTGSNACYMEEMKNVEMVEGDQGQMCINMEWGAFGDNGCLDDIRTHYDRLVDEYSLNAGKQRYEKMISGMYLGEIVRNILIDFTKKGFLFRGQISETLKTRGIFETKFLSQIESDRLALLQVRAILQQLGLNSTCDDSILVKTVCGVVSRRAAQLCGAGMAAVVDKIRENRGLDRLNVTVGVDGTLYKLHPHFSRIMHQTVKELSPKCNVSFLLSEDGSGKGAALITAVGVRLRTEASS
inactive: erlotinib -0.027 | [1] -0.006 | [2] 0.009 | [3] 0.006 | [4] 0.007 | [5] 0.007 | [6] -0.006 | [7] 0.001 | [8] 0.014 | IRAK-1-4 Inhibitor I -0.002 | ibrutinib -0.007 | [9] 0.005 | ralimetinib -0.008 | [10] 0.021 | [11] -0.029 | [12] -0.029 | [13] 0.025 | [14] 0.023 | [15] 0.016 | [16] 0.008

ISY1 isoform 1 (UniProt Q9ULR0)
Chain of UniProt Q9ULR0 (Q9ULR0 whole entry, looked up): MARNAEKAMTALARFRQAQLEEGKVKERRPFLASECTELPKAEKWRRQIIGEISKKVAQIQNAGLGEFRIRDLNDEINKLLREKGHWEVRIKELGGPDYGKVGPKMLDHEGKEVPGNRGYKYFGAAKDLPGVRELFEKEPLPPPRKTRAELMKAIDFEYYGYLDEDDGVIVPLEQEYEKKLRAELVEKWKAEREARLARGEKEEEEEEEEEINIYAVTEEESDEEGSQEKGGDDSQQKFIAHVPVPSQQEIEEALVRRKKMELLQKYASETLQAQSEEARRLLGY
inactive: erlotinib 0.022 | [1] 0.07 | [2] 0.02 | [3] 0.06 | [4] 0.018 | [5] 0.004 | [6] -0.004 | [7] 0.031 | [8] 0.068 | IRAK-1-4 Inhibitor I 0.014 | ibrutinib 0.019 | [9] 0.028 | ralimetinib 0.007 | [10] -0.029 | [11] -0.056 | [12] -0.019 | [13] -0.157 | [14] -0.006 | [15] -0.02 | [16] -0.04
